Experimental data: PubChem BioAssay (NCI)
Compounds without any hit were thinned out: in the full panel of roughly 79,000, 15% have a hit. Unmarked numbers belong to inactive results. Active and inactive are the calls of the source. No stated cut-off is given here; in the data, active means growth inhibition above about 70%; inactive means the rest.

Assays:
[1] = NCI Yeast Anticancer Drug Screen. Data for the rad52 strain (AID 147);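 further: 0% = growth of vehicle-treated control cultures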; conditions: S. cerevisiae rad52 mutant growth inhibition, hits give high values
Outline: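 Screen used a yeast mutant impaired in DNA repair. After compound exposure, growth was measured. Values reflect inhibition compared with vehicle-treated cells.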

[2] = NCI Yeast Anticancer Drug Screen. Data for the wt1 strain (AID 149);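 further: 0% = growth of vehicle-treated wt1 cultures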; conditions: S. cerevisiae wt1 strain (SPY 50644) growth inhibition, hits give high values
Outline: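 Using yeast strain wt1, compound-induced growth inhibition was determined against vehicle-treated cultures.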

[3] = NCI Yeast Anticancer Drug Screen. Data for the rad50EPP+ strain (AID 151);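 further: 0% = growth of vehicle-treated control cultures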; conditions: S. cerevisiae rad50 mutant strain, hits give high values
Outline: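 Exposing the rad50EPP+ strain to each compound, growth was compared with vehicle-only cultures to give inhibition.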

[4] = NCI Yeast Anticancer Drug Screen. Data for the mgt1 strain (AID 153); conditions: S. cerevisiae mgt1 mutant growth inhibition, hits give high values
Outline: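 Genetically defined yeast (mgt1) treated with compound; inhibition of growth expressed against vehicle-treated controls.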

[5] = NCI Yeast Anticancer Drug Screen. Data for the rad50 strain (AID 155);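 further: 0% = growth of vehicle-only cultures of the same strain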; conditions: S. cerevisiae rad50 strain growth inhibition, hits give high values
Outline: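 Relative growth inhibition (compound vs vehicle) was measured in yeast with a defined repair-gene alteration.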

[6] = NCI Yeast Anticancer Drug Screen. Data for the mec2-1 strain (AID 157); conditions: S. cerevisiae mec2-1 strain, hits give high values
Outline: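 Readout is yeast growth inhibition, normalised to vehicle-treated controls, in the mec2-1 strain exposed to compound.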

[7] = NCI Yeast Anticancer Drug Screen. Data for the rad14 strain (AID 159);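 further: 0% = growth of vehicle-treated control cultures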; conditions: S. cerevisiae rad14 strain growth inhibition, hits give high values
Outline: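 Screen for anticancer potential: a yeast strain altered in DNA damage repair is grown with compound, and reduced growth is quantified against vehicle controls.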

[8] = NCI Yeast Anticancer Drug Screen. Data for the sgs1 mgt1 strain (AID 161);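 further: 0% = growth of cultures given vehicle only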; conditions: S. cerevisiae sgs1 mgt1 strain, hits give high values
Outline: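 This yeast growth screen uses a strain with defined DNA-repair lesions; compound-treated growth is compared with vehicle-treated growth.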

[9] = NCI Yeast Anticancer Drug Screen. Data for the CLN2oe strain (AID 163);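 further: 0% = growth of vehicle-only control cultures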; conditions: S. cerevisiae CLN2oe strain, hits give high values
Outline: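 Values reflect how much compound exposure reduced yeast growth, referenced to vehicle-exposed cells. Assay organism is a strain with a defined genetic change affecting cell-cycle control.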

[10] = NCI Yeast Anticancer Drug Screen. Data for the cln2 rad14 strain (AID 165);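 further: 0% = growth equal to vehicle treated cultures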; conditions: S. cerevisiae cln2 rad14 strain, hits give high values
Outline: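 Relative to vehicle controls, growth inhibition of compound-treated cln2 rad14 yeast was recorded.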

[11] = NCI Yeast Anticancer Drug Screen. Data for the bub3 strain (AID 167); conditions: S. cerevisiae bub3 mutant strain, hits give high values
Outline: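 Screening used yeast with an engineered genetic alteration affecting cell cycle control. Compound-exposed cultures were compared with vehicle cultures, and reduced growth was taken as inhibition.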

[12] = NCI Yeast Anticancer Drug Screen. Data for the wt2 strain (AID 169);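 further: 0% = growth of vehicle-treated yeast cultures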; conditions: S. cerevisiae wt2 strain growth inhibition, hits give high values
Outline: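 Values express reduction in yeast growth under compound treatment, referenced to vehicle-treated cells.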

[13] = NCI Yeast Anticancer Drug Screen. Data for the mlh1 strain (AID 171);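 further: 0% = growth of vehicle-treated control cultures of the same strain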; conditions: S. cerevisiae mlh1 strain growth inhibition, hits give high values
Outline: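 Steps: expose the defined-mutant yeast strain to compound; expose a parallel culture to vehicle; measure growth; express compound effect as inhibition relative to the vehicle culture.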

[14] = NCI Yeast Anticancer Drug Screen. Data for the sgs1 strain (AID 173);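 further: 0% = growth of vehicle-only control cultures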; conditions: S. cerevisiae sgs1 mutant, hits give high values
Outline: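 Treat defined-mutant yeast with compound; measure growth; calculate inhibition relative to vehicle-treated cells.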

[15] = NCI Yeast Anticancer Drug Screen. Data for the mlh1 rad18 strain (AID 175); conditions: S. cerevisiae mlh1 rad18 strain growth inhibition, hits give high values
Outline: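 Test agents were incubated with a yeast strain of defined genotype (DNA damage repair defect). Inhibition of growth was derived by comparison with vehicle-exposed cultures.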

[16] = NCI Yeast Anticancer Drug Screen. Data for the rad18 strain (AID 177); conditions: S. cerevisiae rad18 mutant growth inhibition, hits give high values
Outline: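 A genetically defined yeast mutant impaired in DNA damage repair was treated with test compounds, then its growth was measured against cultures receiving vehicle alone.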

[17] = at 5.0 µM (retest, dose inferred, filed as 0.5)
[18] = at 50.0 µM (retest, dose inferred, filed as 5.0)

## COc1cccc(/C=C2\S/C(=N/Nc3nc(-c4ccc([N+](=O)[O-])cc4)cs3)NC2=O)c1O
[1]; at 1.2 µM
  growth inhibition: 15%
[1]; at 3.7 µM
  growth inhibition: 21%
[1]; at 11.0 µM
  growth inhibition: 58%
[1]; at 33.0 µM
  growth inhibition: 72% (active)
[1]; at 100.0 µM
  growth inhibition: 80% (active)
[2]; at 1.2 µM
  growth inhibition: -78%
[2]; at 3.7 µM
  growth inhibition: 7%
[2]; at 11.0 µM
  growth inhibition: 22%
[2]; at 33.0 µM
  growth inhibition: 42%
[2]; at 100.0 µM
  growth inhibition: 57%
[3]; at 1.2 µM
  growth inhibition: 33%
[3]; at 3.7 µM
  growth inhibition: 63%
[3]; at 11.0 µM
  growth inhibition: 89% (active)
[3]; at 33.0 µM
  growth inhibition: 96% (active)
[3]; at 100.0 µM
  growth inhibition: 94% (active)
[4]; at 1.2 µM
  growth inhibition: 9%
[4]; at 3.7 µM
  growth inhibition: 23%
[4]; at 11.0 µM
  growth inhibition: 39%
[4]; at 33.0 µM
  growth inhibition: 59%
[4]; at 100.0 µM
  growth inhibition: 56%
[5]; at 1.2 µM
  growth inhibition: 2%
[5]; at 3.7 µM
  growth inhibition: 11%
[5]; [17]
  growth inhibition: -1%
[5]; at 11.0 µM
  growth inhibition: 43%
[5]; at 33.0 µM
  growth inhibition: 73% (active)
[5]; [18]
  growth inhibition: 84% (active)
[5]; at 50.0 µM
  growth inhibition: 97% (active)
[5]; at 100.0 µM
  growth inhibition: 80% (active)
[6]; at 1.2 µM
  growth inhibition: 1%
[6]; at 3.7 µM
  growth inhibition: 12%
[6]; [17]
  growth inhibition: -4%
[6]; at 11.0 µM
  growth inhibition: 39%
[6]; at 33.0 µM
  growth inhibition: 79% (active)
[6]; [18]
  growth inhibition: 52%
[6]; at 50.0 µM
  growth inhibition: 94.2% (active)
[6]; at 100.0 µM
  growth inhibition: 83% (active)
[7]; at 1.2 µM
  growth inhibition: 0%
[7]; at 3.7 µM
  growth inhibition: 3%
[7]; at 11.0 µM
  growth inhibition: 6%
[7]; at 33.0 µM
  growth inhibition: 20%
[7]; at 100.0 µM
  growth inhibition: 43%
[8]; [17]
  growth inhibition: 0%
[8]; [18]
  growth inhibition: 76% (active)
[8]; at 50.0 µM
  growth inhibition: 95.7% (active)
[9]; at 1.2 µM
  growth inhibition: 6%
[9]; at 3.7 µM
  growth inhibition: 25%
[9]; at 11.0 µM
  growth inhibition: 63%
[9]; at 33.0 µM
  growth inhibition: 90% (active)
[9]; at 100.0 µM
  growth inhibition: 93% (active)
[10]; [17]
  growth inhibition: 33%
[10]; [18]
  growth inhibition: 85% (active)
[10]; at 50.0 µM
  growth inhibition: 76.7% (active)
[11]; at 1.2 µM
  growth inhibition: 7%
[11]; at 3.7 µM
  growth inhibition: 33%
[11]; [17]
  growth inhibition: 82% (active)
[11]; at 11.0 µM
  growth inhibition: 62%
[11]; at 33.0 µM
  growth inhibition: 90% (active)
[11]; [18]
  growth inhibition: 97% (active)
[11]; at 50.0 µM
  growth inhibition: 97% (active)
[11]; at 100.0 µM
  growth inhibition: 94% (active)
[12]; at 1.2 µM
  growth inhibition: -2%
[12]; at 3.7 µM
  growth inhibition: 23%
[12]; at 11.0 µM
  growth inhibition: 76% (active)
[12]; at 33.0 µM
  growth inhibition: 94% (active)
[12]; at 100.0 µM
  growth inhibition: 92% (active)
[13]; at 1.2 µM
  growth inhibition: -1%
[13]; at 3.7 µM
  growth inhibition: 6%
[13]; at 11.0 µM
  growth inhibition: 30%
[13]; at 33.0 µM
  growth inhibition: 63%
[13]; at 100.0 µM
  growth inhibition: 74% (active)
[14]; at 1.2 µM
  growth inhibition: 5%
[14]; at 3.7 µM
  growth inhibition: 19%
[14]; at 11.0 µM
  growth inhibition: 50%
[14]; at 33.0 µM
  growth inhibition: 77% (active)
[14]; at 100.0 µM
  growth inhibition: 76% (active)
[15]; [17]
  growth inhibition: 10%
[15]; [18]
  growth inhibition: 89% (active)
[15]; at 50.0 µM
  growth inhibition: 95.3% (active)
[16]; at 1.2 µM
  growth inhibition: 10%
[16]; at 3.7 µM
  growth inhibition: 25%
[16]; at 11.0 µM
  growth inhibition: 72% (active)
[16]; at 33.0 µM
  growth inhibition: 93% (active)
[16]; at 100.0 µM
  growth inhibition: 92% (active)

## CCCNCC(=O)O[C@]1(CC)C(=O)OCc2c1cc1n(c2=O)Cc2cc3ccccc3nc2-1
[1]; at 1.2 µM
  growth inhibition: 80% (active)
[1]; at 3.7 µM
  growth inhibition: 90% (active)
[1]; at 11.0 µM
  growth inhibition: 94% (active)
[1]; at 33.0 µM
  growth inhibition: 95% (active)
[1]; at 100.0 µM
  growth inhibition: 96% (active)
[2]; at 1.2 µM
  growth inhibition: 13%
[2]; at 3.7 µM
  growth inhibition: 12%
[2]; at 11.0 µM
  growth inhibition: 28%
[2]; at 33.0 µM
  growth inhibition: 62%
[2]; at 100.0 µM
  growth inhibition: 85% (active)
[3]; at 1.2 µM
  growth inhibition: 29%
[3]; at 3.7 µM
  growth inhibition: 72% (active)
[3]; at 11.0 µM
  growth inhibition: 81% (active)
[3]; at 33.0 µM
  growth inhibition: 89% (active)
[3]; at 100.0 µM
  growth inhibition: 93% (active)
[4]; at 1.2 µM
  growth inhibition: 21%
[4]; at 3.7 µM
  growth inhibition: 25%
[4]; at 11.0 µM
  growth inhibition: 34%
[4]; at 33.0 µM
  growth inhibition: 63%
[4]; at 100.0 µM
  growth inhibition: 86% (active)
[5]; at 1.2 µM
  growth inhibition: 83% (active)
[5]; at 3.7 µM
  growth inhibition: 88% (active)
[5]; [17]
  growth inhibition: 78% (active)
[5]; at 11.0 µM
  growth inhibition: 92% (active)
[5]; at 33.0 µM
  growth inhibition: 92% (active)
[5]; [18]
  growth inhibition: 90% (active)
[5]; at 50.0 µM
  growth inhibition: 82.5% (active)
[5]; at 100.0 µM
  growth inhibition: 92% (active)
[6]; at 1.2 µM
  growth inhibition: 19%
[6]; at 3.7 µM
  growth inhibition: 33%
[6]; [17]
  growth inhibition: -5%
[6]; at 11.0 µM
  growth inhibition: 75% (active)
[6]; at 33.0 µM
  growth inhibition: 90% (active)
[6]; [18]
  growth inhibition: 86% (active)
[6]; at 50.0 µM
  growth inhibition: 88.1% (active)
[6]; at 100.0 µM
  growth inhibition: 93% (active)
[7]; at 1.2 µM
  growth inhibition: 3%
[7]; at 3.7 µM
  growth inhibition: 0%
[7]; at 11.0 µM
  growth inhibition: 16%
[7]; at 33.0 µM
  growth inhibition: 66%
[7]; at 100.0 µM
  growth inhibition: 87% (active)
[8]; [17]
  growth inhibition: 28%
[8]; [18]
  growth inhibition: 82% (active)
[8]; at 50.0 µM
  growth inhibition: 79% (active)
[9]; at 1.2 µM
  growth inhibition: 31%
[9]; at 3.7 µM
  growth inhibition: 34%
[9]; at 11.0 µM
  growth inhibition: 41%
[9]; at 33.0 µM
  growth inhibition: 71% (active)
[9]; at 100.0 µM
  growth inhibition: 86% (active)
[10]; [17]
  growth inhibition: 0%
[10]; [18]
  growth inhibition: 51%
[10]; at 50.0 µM
  growth inhibition: 64.5%
[11]; at 1.2 µM
  growth inhibition: 17%
[11]; at 3.7 µM
  growth inhibition: 12%
[11]; [17]
  growth inhibition: -9%
[11]; at 11.0 µM
  growth inhibition: 28%
[11]; at 33.0 µM
  growth inhibition: 69%
[11]; [18]
  growth inhibition: 68%
[11]; at 50.0 µM
  growth inhibition: 76.3% (active)
[11]; at 100.0 µM
  growth inhibition: 88% (active)
[12]; at 1.2 µM
  growth inhibition: -22%
[12]; at 3.7 µM
  growth inhibition: -32%
[12]; at 11.0 µM
  growth inhibition: -19%
[12]; at 33.0 µM
  growth inhibition: 37%
[12]; at 100.0 µM
  growth inhibition: 82% (active)
[13]; at 1.2 µM
  growth inhibition: 24%
[13]; at 3.7 µM
  growth inhibition: 7%
[13]; at 11.0 µM
  growth inhibition: 16%
[13]; at 33.0 µM
  growth inhibition: 61%
[13]; at 100.0 µM
  growth inhibition: 83% (active)
[14]; at 1.2 µM
  growth inhibition: 26%
[14]; at 3.7 µM
  growth inhibition: 30%
[14]; at 11.0 µM
  growth inhibition: 51%
[14]; at 33.0 µM
  growth inhibition: 82% (active)
[14]; at 100.0 µM
  growth inhibition: 90% (active)
[15]; [17]
  growth inhibition: 2%
[15]; [18]
  growth inhibition: 72% (active)
[15]; at 50.0 µM
  growth inhibition: 83.1% (active)
[16]; at 1.2 µM
  growth inhibition: 25%
[16]; at 3.7 µM
  growth inhibition: 34%
[16]; at 11.0 µM
  growth inhibition: 46%
[16]; at 33.0 µM
  growth inhibition: 75% (active)
[16]; at 100.0 µM
  growth inhibition: 84% (active)
